Bioassay records deposited in PubChem by National Center for Advancing Translational Sciences (NCATS).
Mito fusion yeast: inhibitors of mitochondrial division or activators of mitochondrial fusion; S. cerevisiae fusion-defective mutant growth rescue, CellTiterGlo 48 h; Potency, µM (titrated, usually from 46.1 µM), for inactives: top-dose growth rescue (activation), usual class: activators; 320,000 tested, 0.23% active; also: % of control where 0% means no effect; nearly all actives have a fitted effect of over 45% in size
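Temperature-sensitive fusion-defective S. cerevisiae (e.g. fzo1-1, mgm1-5) were grown with compound in YPEG medium (3% ethanol, 3% glycerol) for 48 hours at 37C. Growth rescue was measured as viability by CellTiterGlo luminescence after 10 minutes at ambient.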
aSyn yeast inh: rescues yeast growth from alpha-synuclein toxicity; Yeast expressing alpha-synuclein, growth rescue, BacTiter-Glo, 24 h; Potency, µM (series often up to 46.1 µM), inactives show at the highest dose growth rescue (activation), usual class: activators; 370,000 tested, 0.14% active; AID 652106; also: % of control where 0% means no effect; nearly all actives have a fitted effect of over 65% in size
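Screening used galactose-induced yeast with toxic alpha-synuclein levels, exposed to compound for 24 hr at 30 deg C. Cell growth, read with BacTiter-Glo luminescence, gave the measured signal.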
TDP43 rescue: rescues yeast growth from TDP-43 toxicity; TDP-43 expressing yeast growth rescue, BacTiter-Glo, 24 h; Potency, µM (titrated, usually from 46.1 µM), for inactives: at the highest dose growth rescue (activation), most hits filed as activators; 410,000 tested, 1.8% active; also: % of control where 0% means no effect; nearly all actives have a fitted effect of over 50% in size
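Growth rescue of TDP-43-toxic yeast measured as ATP luminescence (BacTiter-Glo). Cells grown to mid-log in raffinose, induced in galactose at OD600=0.02, exposed to compound 24 hr at 30 deg C.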
Abeta yeast res: A-beta toxicity reversal in yeast | yeast expressing A-beta42, growth rescue, OD600, 48 h; response scale: 0% DMSO, 100% iron-clioquinol control | Potency, µM (highest dose often 46.1 µM), most hits filed as activators | 410,000 tested, 0.063% active | AID 1347071; also: nearly all actives have a fitted effect of over 55% in size
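Yeast growth medium received pinned compounds, then yeast cells expressing toxic A-beta were added; plates incubated at 30 C for 48 hr. Growth read as absorbance at 600 nm, normalized to DMSO and equimolar FeCl3 plus clioquinol controls.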
FUS suppressor: rescues growth of FUS-expressing yeast. AID 1347120. S. cerevisiae FUS-expressing, growth rescue, OD600, 24 h. Potency, µM (doses to about 76.6 µM), actives largely listed as activators. 390,000 tested, 0.24% active;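 also: plate controls were DMSO vehicle for no effect and reference control for full effect; nearly all actives have a fitted effect of over 55% in size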
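Compound concentration series was pinned onto galactose-induced FUS-expressing yeast seeded at OD 0.005. Plates sat 24hr at 30C; absorbance at 600 nm gave growth. DMSO served as background control.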
* = called active by the depositor; [ ] = remark or other dose. Hits are enriched below; roughly 2.2% of the tested compounds scored in any of these assays. Calls follow the shape of the dose curve; as a rule, active = well fitted curve in the direction sought with a large enough effect; inconclusive = small, poorly fitted or top-dose-only effect, or another doubt; inactive = no such curve, though single readings can be large; an effect the other way counts as inactive or inconclusive. Potency is read from the fitted curve at half-maximal effect.

For CCc1ccc(OC(=O)CN2C(=O)c3ccccc3C2=O)cc1 the results were Mito fusion yeast -8%, aSyn yeast inh 12%, TDP43 rescue 16µM*, Abeta yeast res inactive and FUS suppressor inactive.
Screening O=C(CCNc1cc(Cl)cc(Cl)c1)c1ccco1 returned Mito fusion yeast -10%, aSyn yeast inh 16%, TDP43 rescue 16µM*, Abeta yeast res inactive and FUS suppressor inactive.
`COc1ccc(-c2nc3ccc(Br)cn3c2Cc2cccc(F)c2)cc1OC` gave aSyn yeast inh 26%, TDP43 rescue 14µM*, Abeta yeast res inactive and FUS suppressor inactive.
O=C(Nc1nccs1)c1ccc(-c2ccc(F)c(Cl)c2)o1 was read as Mito fusion yeast 12%, aSyn yeast inh -10%, TDP43 rescue 13µM*, Abeta yeast res inactive and FUS suppressor inactive.
COc1ccccc1C(C(=O)NC1CCCC1)N(C(=O)c1csnn1)C1CC1 (stereo unspecified) was read as Mito fusion yeast 3.2µM*, aSyn yeast inh 3%, TDP43 rescue -11%, Abeta yeast res inactive and FUS suppressor inactive.
Screening O=S(=O)(NCCc1csc2nc(-c3ccc(F)cc3)nn12)c1ccc(Oc2ccccc2)cc1 returned TDP43 rescue 17%, Abeta yeast res inactive and FUS suppressor inactive.
For COc1ccc2c(c1)C/C(=C\c1ccc(N(C)C)cc1)C2=O the results were aSyn yeast inh -9%.
For CCCC(CC)Sc1nc2c([nH]1)c(=S)n(C)c(=O)n2C (stereo unspecified) the results were aSyn yeast inh 7%, TDP43 rescue 35µM* and Abeta yeast res inactive.
`O=C(c1ccccc1)C1CCN(C(=O)c2c(F)cccc2F)CC1` gave Mito fusion yeast 4%, aSyn yeast inh 8%, TDP43 rescue 11µM*, Abeta yeast res inactive and FUS suppressor inactive.
`O=C(Nc1ccc(F)cc1)OCCCN1C(=O)CCC12CCCCC2` gave FUS suppressor inactive.
For C=CCOc1ccc(/C=C/C(C)=N\O)cc1 the results were Mito fusion yeast -2%, TDP43 rescue 10µM*, Abeta yeast res inactive and FUS suppressor inactive.
Screening CCOC(=O)[C@H]1[C@H]2COc3ccc(Br)cc3[C@@H]2N2C(=O)c3cc(F)c(F)cc3NC(=O)[C@@]12C returned Mito fusion yeast -25%, aSyn yeast inh 1%, TDP43 rescue 29%, Abeta yeast res inactive and FUS suppressor 28µM*.
Cc1nc(CSc2nnc(Nc3cccc(C)c3C)s2)cs1 was read as Mito fusion yeast -17%, aSyn yeast inh 28%, TDP43 rescue 7.9µM* and Abeta yeast res inactive.
Screening COc1ccc(OC)c(NC(=O)CSc2nnc(-c3ccco3)n2-c2ccccc2)c1 returned Mito fusion yeast 6%, aSyn yeast inh -2%, TDP43 rescue 8%, Abeta yeast res inactive and FUS suppressor inactive.
S=c1nc(-c2ccccc2)n(-c2ccccc2)[nH]1 was read as Mito fusion yeast -18%, aSyn yeast inh -2%, TDP43 rescue -8%, Abeta yeast res inactive and FUS suppressor inactive.
`CC1=NN(/C(=N\c2nnc(C)s2)Nc2ccc(C(C)(C)C)cc2)[C@H](c2ccc(C)cc2)S1` gave Mito fusion yeast 28%, aSyn yeast inh 0%, TDP43 rescue 35µM*, Abeta yeast res inactive and FUS suppressor inconclusive.
Screening O=S(=O)(NCCc1csc(-c2ccc(F)cc2)n1)c1ccc(F)cc1F returned TDP43 rescue 2.8µM*, Abeta yeast res inconclusive and FUS suppressor inactive.
Cc1ccc(C)c(CSc2nnc3[nH]c(=O)cc(C)n23)c1 was read as TDP43 rescue 22%, Abeta yeast res inactive and FUS suppressor inactive.
Screening Cc1nn(CC(=O)Nc2ccc3c(c2)OCCO3)c(C)c1[N+](=O)[O-] returned aSyn yeast inh 3%, TDP43 rescue 6.3µM*, Abeta yeast res inactive and FUS suppressor inactive.
Screening N#Cc1c(N2CCSCC2)nsc1-c1ccccc1Cl returned Mito fusion yeast -20%, aSyn yeast inh -14%, TDP43 rescue 10µM*, Abeta yeast res inactive and FUS suppressor inactive.
Screening COc1ccc(Sc2nc(-c3ccccn3)ncc2OC)cc1 returned Mito fusion yeast 9%, aSyn yeast inh 13%, TDP43 rescue 2%, Abeta yeast res inconclusive and FUS suppressor inactive.
For COc1ccc(-c2csc(C(C)(O)c3ccc(OC)cc3)n2)cc1 (stereo unspecified) the results were aSyn yeast inh 6.3µM*, TDP43 rescue 0%, Abeta yeast res inconclusive and FUS suppressor inactive.
CC(=O)Nc1cc(C(F)(F)F)ccc1OCCOc1ccccc1 was read as aSyn yeast inh -3%, TDP43 rescue 13µM*, Abeta yeast res inactive and FUS suppressor inactive.
`CCOC(=O)Cc1ccc(NC(=O)NCc2c(-n3cccc3)sc3c2CCCC3)cc1` gave TDP43 rescue 10%[9.22 µM], Abeta yeast res inactive and FUS suppressor inactive.
Nc1cc([N+](=O)[O-])ccc1Nc1ccccc1 was read as Mito fusion yeast -3%, aSyn yeast inh 8%, TDP43 rescue 14µM*, Abeta yeast res inactive and FUS suppressor inactive.
`CC(=O)N1N=C(c2ccc(Cl)cc2)CC1c1ccc([N+](=O)[O-])cc1` (stereo unspecified) gave Mito fusion yeast -1%, aSyn yeast inh -1%, TDP43 rescue -5%, Abeta yeast res inactive and FUS suppressor inactive.
CCc1ccc(N2C(=O)C[C@@](C#N)(C(=O)OC)[C@H]2c2ccccc2)cc1 was read as FUS suppressor inactive.
For Cc1ccc(OCc2ccc([N+](=O)[O-])cc2)c([N+](=O)[O-])n1 the results were Mito fusion yeast 3%, aSyn yeast inh 2%, TDP43 rescue 21%, Abeta yeast res inactive and FUS suppressor inactive.
For Cc1ccc(C(c2nnnn2Cc2ccccc2)N2CCN(Cc3ccncc3)CC2)cc1 (stereo unspecified) the results were aSyn yeast inh 0%.
Screening O=C(Cc1ccc(NC(=O)N2CCCCc3ccccc32)cc1)NCc1ccccc1Br returned TDP43 rescue 20%, Abeta yeast res inactive and FUS suppressor inconclusive.
`CCOC(=O)CSc1nc2sc(C)c(C)c2c(=O)n1C` gave Mito fusion yeast 1%, aSyn yeast inh 0%, TDP43 rescue 11µM*, Abeta yeast res inactive and FUS suppressor inactive.
